Measurements from PubChem BioAssay (EPA / NIEHS).
Active and inactive are the calls of the source. Rule for the calls: active = hit-call score of the fitted dose curve at least 0.9, where 1 is the maximum; inactive = score below 0.9.

Columns and labels:
[1] = molecular target: Transcription factor E2F1 (Homo sapiens) (UniProt Q01094); assay: ATG_E2F_CIS: Attagene CIS-FACTORIAL HepG2 Assay for human E2F Transcription Factor 1 (AID 2282935); conditions: HepG2 Attagene cis-reporter, E2F reporter RNA transcripts; actives raise or lower the signal
Sequence of Transcription factor E2F1 (Homo sapiens) (Q01094 whole entry, looked up): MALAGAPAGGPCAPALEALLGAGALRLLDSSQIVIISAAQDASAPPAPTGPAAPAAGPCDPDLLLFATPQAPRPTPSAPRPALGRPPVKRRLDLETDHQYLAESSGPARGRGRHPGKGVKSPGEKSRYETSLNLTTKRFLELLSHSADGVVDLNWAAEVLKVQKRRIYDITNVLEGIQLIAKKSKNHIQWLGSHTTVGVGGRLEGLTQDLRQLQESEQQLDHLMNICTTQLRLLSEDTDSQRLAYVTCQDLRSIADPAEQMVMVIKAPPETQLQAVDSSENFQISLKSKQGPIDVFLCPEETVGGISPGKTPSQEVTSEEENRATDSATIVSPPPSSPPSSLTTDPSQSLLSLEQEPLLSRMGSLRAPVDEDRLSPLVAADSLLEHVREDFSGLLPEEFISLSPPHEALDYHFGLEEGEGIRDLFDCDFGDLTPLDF
Procedure, shortened: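 Measures reporter transcript levels via RT-PCR with capillary electrophoresis detection in HepG2 cells harboring cis-regulated reporter units; 24 h post-dose; bidirectional curve fitting with DMSO as baseline.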

[2] = ATG_E_Box_CIS: Attagene CIS-FACTORIAL HepG2 Assay for human Enhancer Box (E-box) (AID 2282936); conditions: HepG2 E-box cis-reporter transcription, actives raise or lower the signal
Procedure, shortened: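 First, HepG2 cells receive multiple cis-regulated reporter constructs by transient transfection. Next, chemicals are applied for 24 h. Finally, reporter mRNA is quantified via RT-PCR and capillary electrophoresis, with DMSO as baseline.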

[3] = ATG_M_61_CIS: Attagene CIS-FACTORIAL HepG2 Assay for M61 Transcription Factor (Internal Marker) (AID 2282937); conditions: HepG2 Attagene CIS-FACTORIAL M61 internal marker reporter; actives raise or lower the signal
Procedure, shortened: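 Human liver HepG2, transient MRTU transfection (cis promoter elements), 24 h compound. Total RNA → oligo(dT) RT → PCR → FAM label → HpaI → CE. Internal background marker; bidirectional fitting, DMSO = baseline.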

[4] = ATG_EGR_CIS: Attagene CIS-FACTORIAL HepG2 Assay for human Early Growth Response 1 (EGR1) (AID 2282938); conditions: HepG2 Attagene CIS-FACTORIAL EGR reporter mRNA; actives raise or lower the signal
Procedure, shortened: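 Transient transfection of human HepG2 with multiple cis-regulated reporter units, chemical exposure 24 h, total RNA isolated. Reverse transcription, PCR, fluorescent labelling and capillary electrophoresis quantify reporter transcripts; activity fitted bidirectionally against DMSO.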

[5] = ATG_M_19_CIS: Attagene CIS-FACTORIAL HepG2 Assay for M19 Transcription Factor (Internal Marker) (AID 2282939); conditions: HepG2 Attagene CIS-FACTORIAL M19 internal marker reporter; actives raise or lower the signal
Procedure, shortened: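 Internal marker readout, fitted in both directions against DMSO, from HepG2 cells carrying transfected cis-element reporter constructs; RT-PCR and capillary electrophoresis of reporter mRNA after 24 h exposure.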

[6] = ATG_ERE_CIS: Attagene CIS-FACTORIAL HepG2 Assay for Estrogen Response Element (ERE) (AID 2282940); conditions: HepG2 ERE cis-reporter, Attagene RNA transcript; actives raise or lower the signal
Procedure, shortened: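 After 24 h compound treatment, RNA from transfected HepG2 cells was reverse-transcribed, reporter cDNA PCR-amplified, FAM-labelled, HpaI-cut and resolved by capillary electrophoresis. ERE-driven cis reporter transcripts reflect endogenous factors; gain or loss scored against DMSO.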

[7] = ATG_Ets_CIS: Attagene CIS-FACTORIAL HepG2 Assay for human Erythroblast Transformation Specific (ETS) (AID 2282941); conditions: HepG2 ETS cis-reporter transcription, actives raise or lower the signal
Procedure, shortened: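 HepG2 cells transiently transfected with cis-promoter reporter transcription units were dosed for 24 h; reporter mRNA was measured by RT-PCR, 6-FAM primer extension, HpaI digestion and capillary electrophoresis, with bidirectional fitting against DMSO baseline.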

[8] = molecular target: Hepatocyte nuclear factor 3-beta (Homo sapiens) (UniProt Q9Y261); assay: ATG_FoxA2_CIS: Attagene CIS-FACTORIAL HepG2 Assay for human Forkhead box A2 (FOXA2) (AID 2282942); conditions: HepG2 cis-reporter transcription factor activity, 24 h; actives raise or lower the signal
Sequence of Hepatocyte nuclear factor 3-beta (Homo sapiens) (Q9Y261 whole entry, looked up): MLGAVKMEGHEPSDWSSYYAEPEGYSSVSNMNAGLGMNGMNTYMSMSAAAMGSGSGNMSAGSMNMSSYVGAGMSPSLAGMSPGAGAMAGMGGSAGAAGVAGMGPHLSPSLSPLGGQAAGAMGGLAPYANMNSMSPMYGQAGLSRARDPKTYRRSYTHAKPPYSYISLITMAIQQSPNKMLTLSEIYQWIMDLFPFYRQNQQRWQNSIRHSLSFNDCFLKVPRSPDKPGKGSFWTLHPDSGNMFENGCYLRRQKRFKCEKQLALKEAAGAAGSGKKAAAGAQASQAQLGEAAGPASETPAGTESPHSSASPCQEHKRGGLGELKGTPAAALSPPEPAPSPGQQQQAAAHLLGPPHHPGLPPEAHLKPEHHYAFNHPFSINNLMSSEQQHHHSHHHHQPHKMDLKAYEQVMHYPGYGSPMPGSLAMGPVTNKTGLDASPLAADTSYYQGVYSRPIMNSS
Procedure, shortened: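 Transient MRTU transfection of HepG2 liver cells; 24 h treatment; total RNA → oligo(dT) RT → PCR → FAM primer extension → HpaI cut → CE. Bidirectional fit vs DMSO.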

[9] = ATG_FoxO_CIS: Attagene CIS-FACTORIAL HepG2 Assay for human Forkhead box O (FoxO) (AID 2282943); conditions: HepG2 Attagene cis-reporter, FoxO element, mRNA; actives raise or lower the signal
Procedure, shortened: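 Transfected HepG2 reporter cells exposed to test chemical for 24 h; reporter RNA measured by reverse transcription, PCR and fluorescent capillary electrophoresis; curves fitted for increases and decreases against DMSO.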

[10] = ATG_GATA_CIS: Attagene CIS-FACTORIAL HepG2 Assay for human GATA Binding Protein (AID 2282944); conditions: HepG2 GATA cis-element reporter, Attagene multiplex mRNA; actives raise or lower the signal
Procedure, shortened: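 Reporter transcripts from a GATA cis-regulated unit, among multiplexed reporters in transfected HepG2 cells, were measured by RT-PCR with capillary electrophoresis after 24 h dosing. Induction or loss scored relative to DMSO.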

[11] = ATG_GLI_CIS: Attagene CIS-FACTORIAL HepG2 Assay for human Zinc Finger Protein GLI1 (AID 2282945); conditions: HepG2, Attagene cis-factorial reporter mRNA, GLI element; actives raise or lower the signal
Procedure, shortened: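 Transiently transfected HepG2 cells report endogenous transcription factor activity via cis-element-driven reporter units. After 24 h compound exposure, reporter mRNA was measured by RT-PCR with capillary electrophoresis; bidirectional fitting against DMSO baseline.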

[12] = molecular target: Bile acid receptor (Homo sapiens) (UniProt Q96RI1); assay: ATG_IR1_CIS: Attagene CIS-FACTORIAL HepG2 Assay for human Nuclear Receptor Subfamily 1 Group H Member 4 (NR1H4), IR1 submotif (AID 2282946); conditions: IR1 reporter transcription, actives raise or lower the signal
Sequence of Bile acid receptor (Homo sapiens) (Q96RI1 whole entry, looked up): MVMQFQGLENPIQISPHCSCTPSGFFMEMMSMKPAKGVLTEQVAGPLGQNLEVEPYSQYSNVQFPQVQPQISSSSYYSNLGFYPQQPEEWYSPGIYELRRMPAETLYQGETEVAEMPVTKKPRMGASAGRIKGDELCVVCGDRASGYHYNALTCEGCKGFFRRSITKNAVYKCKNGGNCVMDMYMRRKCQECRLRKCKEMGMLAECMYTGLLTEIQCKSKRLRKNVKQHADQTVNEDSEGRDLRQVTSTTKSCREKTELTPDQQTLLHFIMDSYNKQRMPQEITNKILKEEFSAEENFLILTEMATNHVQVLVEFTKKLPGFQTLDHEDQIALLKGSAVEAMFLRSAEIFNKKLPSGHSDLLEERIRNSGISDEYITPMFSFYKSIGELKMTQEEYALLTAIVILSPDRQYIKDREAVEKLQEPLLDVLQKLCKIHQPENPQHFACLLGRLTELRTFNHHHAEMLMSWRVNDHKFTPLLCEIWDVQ
Procedure, shortened: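 HepG2 cells transiently transfected with multiple cis-promoter-driven reporter units to measure endogenous transcription factor activity; 24 h exposure. Reporter mRNA read by RT-PCR, FAM labelling, HpaI digestion and capillary electrophoresis. Bidirectional fit versus DMSO.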

[13] = ATG_GRE_CIS: Attagene CIS-FACTORIAL HepG2 Assay for human Glucocorticoid Response Elements (GRE) (AID 2282947); conditions: HepG2 GRE cis-reporter, Attagene multiplex mRNA; actives raise or lower the signal
Procedure, shortened: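 Endogenous transcription factor activity is read through cis-element reporter constructs transiently transfected into HepG2 cells. After 24 h treatment, labelled RT-PCR products are resolved by capillary electrophoresis; DMSO sets baseline for bidirectional curve fitting.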

[14] = ATG_ISRE_CIS: Attagene CIS-FACTORIAL HepG2 Assay for human Interferon Regulatory Factor 1 (IRF1) binding to an Interferon-Stimulated Response Element (ISRE) (AID 2282948); conditions: HepG2 ISRE cis-reporter (Attagene), mRNA transcription readout; actives raise or lower the signal
Procedure, shortened: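 HepG2 cells transiently transfected with multiplexed cis-promoter reporter units; after 24 h compound exposure, reporter mRNA quantified by RT-PCR, FAM labelling, HpaI digestion and capillary electrophoresis. Bidirectional fit versus DMSO baseline.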

[15] = ATG_M_32_CIS: Attagene CIS-FACTORIAL HepG2 Assay for M32 Transcription Factor (Internal Marker) (AID 2282949); conditions: HepG2 Attagene cis-factorial M32 reporter, mRNA; actives raise or lower the signal;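 note: background control marker of the multiplexed CIS panel rather than a real target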
Procedure, shortened: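 Internal background marker read-out: RT-PCR/capillary electrophoresis fluorescence of reporter transcripts from transiently transfected HepG2 cells after 24 h chemical exposure. Activity fitted bidirectionally relative to DMSO negative control.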

[16] = ATG_M_06_CIS: Attagene CIS-FACTORIAL HepG2 Assay for M06 Transcription Factor (Internal Marker) (AID 2282950); conditions: HepG2 Attagene CIS-FACTORIAL M06 internal marker reporter; actives raise or lower the signal
Procedure, shortened: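 Serves as a background control readout. Transfected HepG2 exposed to compounds for 24 h, then reporter transcripts quantified by fluorescent RT-PCR and capillary electrophoresis. Both directions fitted against DMSO baseline.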

[17] = molecular target: Hypoxia-inducible factor 1-alpha (Homo sapiens) (UniProt Q16665); assay: ATG_HIF1a_CIS: Attagene CIS-FACTORIAL HepG2 Assay for human Hypoxia Inducible Factor 1 (HIF1A) (AID 2282951); conditions: HepG2 Attagene cis-factorial HIF1a reporter transcription; actives raise or lower the signal
Sequence of Hypoxia-inducible factor 1-alpha (Homo sapiens) (Q16665 whole entry, looked up, the tested form may be a part): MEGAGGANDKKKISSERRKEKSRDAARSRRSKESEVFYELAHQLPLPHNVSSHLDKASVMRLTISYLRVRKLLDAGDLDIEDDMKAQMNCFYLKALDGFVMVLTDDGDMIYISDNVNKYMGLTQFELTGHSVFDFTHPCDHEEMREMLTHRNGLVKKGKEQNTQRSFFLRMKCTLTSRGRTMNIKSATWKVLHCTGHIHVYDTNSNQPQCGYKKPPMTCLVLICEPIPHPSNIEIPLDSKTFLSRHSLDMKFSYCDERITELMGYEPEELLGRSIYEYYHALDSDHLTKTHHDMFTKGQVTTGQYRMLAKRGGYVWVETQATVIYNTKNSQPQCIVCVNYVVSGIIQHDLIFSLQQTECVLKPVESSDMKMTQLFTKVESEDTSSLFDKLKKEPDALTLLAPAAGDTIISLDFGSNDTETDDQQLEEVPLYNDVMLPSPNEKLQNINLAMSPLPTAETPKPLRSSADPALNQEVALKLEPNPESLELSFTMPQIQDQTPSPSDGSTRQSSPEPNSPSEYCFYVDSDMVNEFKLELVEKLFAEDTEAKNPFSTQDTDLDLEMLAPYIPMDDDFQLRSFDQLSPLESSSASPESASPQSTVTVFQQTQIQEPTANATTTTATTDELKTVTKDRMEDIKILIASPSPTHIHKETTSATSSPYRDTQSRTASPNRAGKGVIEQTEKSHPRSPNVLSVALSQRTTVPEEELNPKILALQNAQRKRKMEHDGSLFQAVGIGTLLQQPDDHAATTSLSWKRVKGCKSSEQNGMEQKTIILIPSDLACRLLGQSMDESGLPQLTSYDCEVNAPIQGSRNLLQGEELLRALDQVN
Procedure, shortened: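 Transient MRTU transfection of human HepG2 liver cells, 24 h compound treatment, then total RNA isolation, oligo(dT) reverse transcription, PCR amplification, fluorescent labelling and capillary electrophoresis of reporter fragments. Gain or loss relative to DMSO.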

[18] = molecular target: Hepatocyte nuclear factor 6 (Homo sapiens) (UniProt Q9UBC0); assay: ATG_HNF6_CIS: Attagene CIS-FACTORIAL HepG2 Assay for human Hepatocyte Nuclear Factor 6 (HNF6) (AID 2282952); conditions: HepG2 Attagene cis-factorial HNF6 reporter transcription; actives raise or lower the signal
Sequence of Hepatocyte nuclear factor 6 (Homo sapiens) (Q9UBC0 whole entry, looked up): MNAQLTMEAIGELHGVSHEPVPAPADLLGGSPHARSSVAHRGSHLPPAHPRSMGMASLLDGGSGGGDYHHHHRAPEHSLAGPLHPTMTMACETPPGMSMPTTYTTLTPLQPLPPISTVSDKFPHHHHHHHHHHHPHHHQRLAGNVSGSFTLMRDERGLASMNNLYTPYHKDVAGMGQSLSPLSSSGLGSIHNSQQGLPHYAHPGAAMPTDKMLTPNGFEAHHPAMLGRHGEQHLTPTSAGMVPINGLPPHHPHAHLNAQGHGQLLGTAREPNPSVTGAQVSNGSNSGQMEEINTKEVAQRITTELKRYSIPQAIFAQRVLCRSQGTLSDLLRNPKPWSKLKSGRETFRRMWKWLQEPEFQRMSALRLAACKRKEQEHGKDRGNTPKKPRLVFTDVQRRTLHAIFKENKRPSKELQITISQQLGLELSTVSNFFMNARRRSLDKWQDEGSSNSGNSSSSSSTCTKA
Procedure, shortened: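 HepG2 cells transiently transfected with cis-element-driven multiple reporter transcription units, dosed 24 h; reporter mRNA quantified by RT-PCR, FAM primer extension, HpaI digestion and capillary electrophoresis; bidirectional fit versus DMSO baseline.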

[19] = ATG_MRE_CIS: Attagene CIS-FACTORIAL HepG2 Assay for human Metal Responsive Element (MRE) (AID 2282954); conditions: HepG2 MRE cis-reporter transcription, Attagene multiplex; actives raise or lower the signal
Procedure, shortened: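 Fluorescent reporter fragments separated by capillary electrophoresis give mRNA induction for the MRE unit after 24 h treatment of transfected HepG2 cells. Endogenous transcription-factor activity is read; DMSO serves as negative control and baseline.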

[20] = molecular target: Heat shock factor protein 1 (Homo sapiens) (UniProt Q00613); assay: ATG_HSE_CIS: Attagene CIS-FACTORIAL HepG2 Assay for human Heat Shock Transcription Factor 1 (HSE) (AID 2282953); conditions: HepG2 HSE cis-reporter, Attagene RNA transcription; actives raise or lower the signal
Sequence of Heat shock factor protein 1 (Homo sapiens) (Q00613 whole entry, looked up): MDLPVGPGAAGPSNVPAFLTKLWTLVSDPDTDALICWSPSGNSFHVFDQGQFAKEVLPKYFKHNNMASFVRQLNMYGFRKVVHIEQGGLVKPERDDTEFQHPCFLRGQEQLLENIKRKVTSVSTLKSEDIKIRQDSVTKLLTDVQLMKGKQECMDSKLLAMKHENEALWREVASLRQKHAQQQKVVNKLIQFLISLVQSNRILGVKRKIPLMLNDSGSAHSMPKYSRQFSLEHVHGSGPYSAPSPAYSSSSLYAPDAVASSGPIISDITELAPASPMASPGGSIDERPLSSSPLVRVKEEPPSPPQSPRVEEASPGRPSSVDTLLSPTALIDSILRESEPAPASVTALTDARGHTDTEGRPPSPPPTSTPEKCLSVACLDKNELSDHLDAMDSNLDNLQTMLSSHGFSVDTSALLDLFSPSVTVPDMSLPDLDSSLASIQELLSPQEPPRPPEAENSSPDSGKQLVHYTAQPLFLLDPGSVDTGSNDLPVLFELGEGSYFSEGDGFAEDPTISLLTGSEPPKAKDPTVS
Procedure, shortened: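 Endogenous transcription factor activity in transiently transfected HepG2, read as reporter mRNA by RT-PCR with fluorescent capillary electrophoresis after 24 h. Gain or loss of signal fitted versus DMSO baseline.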

Measured: AC50

CN(C)c1ccc2nc3ccc(=[N+](C)C)cc-3sc2c1
active: [2] 16.7 µM | [14] 41.6 µM | [17] 0.766 µM
not listed: [20]
inactive: all other assays above

COc1ccc(-c2coc3cc(O)cc(O)c3c2=O)cc1
active: [6] 0.397 µM | [20] 174 µM | [19] 138 µM
not listed: [12]
inactive: all other assays above

CC(=O)c1ccc(S(=O)(=O)NC(=O)NC2CCCCC2)cc1
not listed: [17] | [18]
inactive: all other assays above

CC(=O)CCC=C(C)C
not listed: [12]
inactive: all other assays above

CCCCC1CCC(=O)O1 (stereo not drawn)
not listed: [12]
inactive: all other assays above

CC(CCC(=O)O)(c1ccc(O)cc1)c1ccc(O)cc1
active: [6] 50.4 µM
not listed: [13] | [17]
inactive: all other assays above

C=Cc1cccc(C)c1
not listed: [12] | [19]
inactive: all other assays above

CCCCCCCCCC(C)=O
not listed: [12] | [19]
inactive: all other assays above
